The list is not random: actives were taken first. Their share in the collection is about 15%.
Sm TGR block: inhibitors of Schistosoma mansoni thioredoxin glutathione reductase; Q962Y6; purified TGR, DTNB reduction, TNB absorbance 405 nm; Potency, µM (highest dose often 114 µM), without a hit: top-dose activity change, negative = inhibition, usual class: inhibitors; 360,000 compounds, 3% hits; AID 485364; also: potency is read from the fitted curve at half-maximal effect; % is scaled to controls: 0 for no effect and ±100 for the full control effect; nearly all actives have a fitted effect of over 60% in size
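First, TGR (20 nM dispensed) and NADPH were mixed with compound. Second, a 15 min room-temperature incubation followed. Third, further NADPH and then DTNB were added to start the reaction. Finally, TNB absorbance was monitored kinetically.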
HCMV inh: inhibitors of human cytomegalovirus. 410,000 compounds, 4.5% hits. activity change, negative = inhibition, % at 57.5 µM. HFF cells, HCMV-luciferase reporter, 72 h; stronger effect = lower value; in the data active = activity change below about -60%; inconclusive = no clear call, values can overlap the other calls; inactive = above about -39%; also: % is scaled to controls: 0 for no effect and ±100 for the full control effect
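Inhibition of viral replication was scored as loss of reporter luminescence in HFFs infected with HCMV-luciferase (MOI 1 PFU/cell) for 72 h; compounds tested at 2 doses, normalized to buffer and Salinomycin controls.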
HCV inhibitor: inhibitors of hepatitis C virus infection; Huh7.5.1 HCVcc-Cre infection, luciferase reporter, 44 h; Potency, µM (titrated, usually from 41.8 µM), for the others: at the top dose activity change, negative = inhibition, hits mostly inhibitors; 340,000 compounds, 3.4% hits; also: potency is read from the fitted curve at half-maximal effect; % is scaled to controls: 0 for no effect and ±100 for the full control effect
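Reporter virus HCVcc-Cre (~0.5 moi) infects cells exposed to compound; seeding density 1,000 cells/well with 4 h settling beforehand. Luminescence, 15 sec read, taken 44 h post-infection following a 15 min RT substrate incubation.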
Pf growth 48h: P. falciparum growth inhibition at 48 hours (one generation) | 310,000 compounds, 5.9% hits | P. falciparum luciferase growth in erythrocytes, 48 h | Potency, µM (series often up to 28.7 µM), inactives show top-dose activity change, negative = inhibition, hits mostly inhibitors; also: potency is read from the fitted curve at half-maximal effect; % is scaled to controls: 0 for no effect and ±100 for the full control effect
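A one-generation exposure of luciferase-tagged malaria parasites in RPMI 1640/Albumax erythrocyte culture, 37 C and 5% CO2. Inhibition is inferred from decreased luminescence after adding detection reagent.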
SARS PLpro yeast: blocks SARS-CoV papain-like protease in a yeast assay; S. cerevisiae expressing SARS-CoV PLpro, growth rescue; Potency, µM (series often up to 32.9 µM), for inactives: top-dose activity, positive = growth rescue, usual class: activators; 330,000 compounds, 0.19% hits; AID 485353; calls by dose curve; also: potency is read from the fitted curve at half-maximal effect; 0% is about no effect; nearly all actives have a fitted effect of over 55% in size
Pf growth 96h: inhibits malaria parasite growth, 96 h; P. falciparum luciferase reporter growth, 96 h; Potency, µM (titrated, usually from 28.7 µM), without a hit: at the highest dose activity change, negative = inhibition, usual class: inhibitors; 320,000 compounds, 6.9% hits; AID 504834; also: potency is read from the fitted curve at half-maximal effect; % is scaled to controls: 0 for no effect and ±100 for the full control effect
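Two-generation exposure (96 h) targets delayed-death phenotype. Reporter parasites carrying integrated firefly luciferase, in red cells at 2% hematocrit and 0.05% parasitemia final, kept at 37 C, 5% CO2; luminescence loss indicates inhibition.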
The depositor's hits bear a star; [ ] = another dose, or the depositor's remark. Unless noted, calls follow the shape of the dose curve; as a rule, active = well fitted curve in the direction sought with a large enough effect; inconclusive = small, poorly fitted or top-dose-only effect, or another doubt; inactive = no such curve, though single readings can be large; an effect the other way counts as inactive or inconclusive.

Results for CC(NC(=O)c1ccc(OC2CCN(C(=O)c3cccnc3)CC2)cc1)C1CC1 (stereo unspecified) ?
Sm TGR block: 9%; HCMV inh: 18; HCV inhibitor: 8%; Pf growth 48h: 18%; SARS PLpro yeast: -1%; Pf growth 96h: 12µM*

How did Cc1ccc(S(=O)(=O)NCc2ccccc2)cc1C(=O)N1CCN(S(=O)(=O)c2ccccc2)CC1 do in these assays?
Sm TGR block: -4%; HCMV inh: -23; HCV inhibitor: -1%; Pf growth 48h: inconclusive; SARS PLpro yeast: -5%; Pf growth 96h: inconclusive

Results for CC1CCN(C(=O)c2cc(-c3ccc(Cl)cc3)on2)CC1 ?
Sm TGR block: 5%; HCMV inh: 74

How did CCCC(=O)NCC(c1cccs1)S(=O)(=O)c1ccc(Cl)cc1 (stereo unspecified) do in these assays?
Sm TGR block: -16%; HCMV inh: -103*; HCV inhibitor: 7%; Pf growth 48h: -21%; SARS PLpro yeast: 0%; Pf growth 96h: 2.6µM*

How did O=C1NC2=C(CCc3ccccc32)C(c2ccc(Br)cc2)N1 (stereo unspecified) do in these assays?
Sm TGR block: 50µM*; HCMV inh: -20; HCV inhibitor: 0%; SARS PLpro yeast: 2%; Pf growth 96h: -21%

What do the screens show for `CCN(CC)S(=O)(=O)c1ccc(N2CCCCC2)c(NC(=O)C2CCN(C(=O)c3ccc(F)cc3)CC2)c1`?
Sm TGR block: -4%; HCMV inh: -12; HCV inhibitor: inconclusive; Pf growth 48h: 12µM*; SARS PLpro yeast: -3%; Pf growth 96h: 9.3µM*

What do the screens show for `COc1ccc2nc(SC(C)C(=O)NCC(=O)Nc3ccc(F)c(F)c3F)[nH]c2c1` (stereo unspecified)?
Sm TGR block: -4%; HCMV inh: -6; HCV inhibitor: 17%; Pf growth 48h: inconclusive; SARS PLpro yeast: -2%; Pf growth 96h: 21%

Results for CCc1nccn1-c1cc(C(C)(C)C)nc2c(-c3ccc(Cl)cc3)cnn12 ?
Sm TGR block: -7%; HCMV inh: -14; HCV inhibitor: 11%; Pf growth 48h: 50%; SARS PLpro yeast: inconclusive; Pf growth 96h: 13µM*

Results for CCOC(=O)C1CCN(c2nnc(N3CCCC3=O)s2)CC1 ?
Sm TGR block: 6%; HCMV inh: -3; HCV inhibitor: -6%; Pf growth 48h: 58%; SARS PLpro yeast: 5%; Pf growth 96h: 0.83µM*

Results for CC1Cc2ccccc2N1c1ncnc2c1nnn2Cc1ccccc1 (stereo unspecified) ?
Sm TGR block: -2%; HCMV inh: inconclusive; HCV inhibitor: 11µM*; Pf growth 48h: -6%; SARS PLpro yeast: -1%; Pf growth 96h: -19%

How did Cc1cc(C)nc(N2CCC(C(=O)NCc3ccco3)CC2)n1 do in these assays?
Sm TGR block: -2%; HCMV inh: -17; HCV inhibitor: 8%; Pf growth 48h: 21%; SARS PLpro yeast: inconclusive; Pf growth 96h: -7%

How did CCOC(=O)c1c(NC(=O)c2cccnc2)sc(C)c1C do in these assays?
Sm TGR block: 13%; HCMV inh: -32; HCV inhibitor: 10µM*; Pf growth 48h: 43%; SARS PLpro yeast: 0%; Pf growth 96h: 49%

What do the screens show for `CCOC(=O)c1cccn1C1C(=O)N(Cc2ccc(C(F)(F)F)cc2)c2ccc(OC)cc21` (stereo unspecified)?
HCMV inh: -9

Results for Cc1ccc(N(C(=O)CNC(=O)c2ccco2)C(C(=O)NC2CCCCC2)c2ccncc2)c(C)c1 (stereo unspecified) ?
Sm TGR block: -15%; HCMV inh: 6; HCV inhibitor: -8%; Pf growth 48h: 12µM*; SARS PLpro yeast: 0%; Pf growth 96h: -6%

How did O=C(NCCCN1CCCC1=O)c1cccc(S(=O)(=O)Nc2ccc(Br)cc2)c1 do in these assays?
Sm TGR block: -13%; HCMV inh: -40; HCV inhibitor: 1%; Pf growth 48h: inconclusive; SARS PLpro yeast: 0%; Pf growth 96h: inconclusive

Results for COc1ccc2[nH]cc(CCN=C(NC(=O)c3ccccc3F)Nc3nc(C)cc(C)n3)c2c1 ?
Sm TGR block: 7%; HCMV inh: -66*

Results for CCOc1ccc(CC(=O)Nc2nnc3n2CCS3)cc1 ?
Sm TGR block: 9%; HCMV inh: -61*

What do the screens show for `CC(Sc1nnnn1C)C(=O)Nc1ccccc1` (stereo unspecified)?
Sm TGR block: 7%; HCMV inh: -24; HCV inhibitor: 9%; Pf growth 48h: 7%; SARS PLpro yeast: -8%; Pf growth 96h: 31%

How did CC(=O)Nc1ccc(NC(=O)c2cccc(S(=O)(=O)N3CCCCCC3)c2)cc1 do in these assays?
HCMV inh: 2; HCV inhibitor: inconclusive; SARS PLpro yeast: -1%

What do the screens show for `CCN1C(=O)[C@@H]2[C@@H](c3ccc(-c4ccc5c(c4)OCO5)c(OC)c3)N3CCCC[C@@]3(C(=O)OC)[C@@H]2C1=O`?
Sm TGR block: -16%; HCMV inh: -12; HCV inhibitor: 0%; Pf growth 48h: 4.7µM*; SARS PLpro yeast: 8%; Pf growth 96h: 12µM*

How did CCOc1ccccc1NC(=O)C1CCCN(c2c(CC)c(C)nc3ncnn23)C1 (stereo unspecified) do in these assays?
Sm TGR block: 7%; HCMV inh: inconclusive; HCV inhibitor: 13µM*; Pf growth 48h: 10µM*; SARS PLpro yeast: 4%; Pf growth 96h: 13%

Results for Cc1ccc(NC(=O)C2CCCN2S(=O)(=O)c2ccc3nc(-c4ccccc4)[nH]c3c2)cc1F (stereo unspecified) ?
Sm TGR block: -1%; HCMV inh: -84*

How did Cc1ccc(CN2CCN(Cc3cnc(N4CCOCC4)s3)CC2CCO)cc1 (stereo unspecified) do in these assays?
Sm TGR block: 2%[57.1 µM]; HCMV inh: -13; HCV inhibitor: inconclusive; Pf growth 48h: 11%; SARS PLpro yeast: 1%; Pf growth 96h: inconclusive

What do the screens show for `COc1ccccc1NC(=O)Nc1nc(CC(=O)NCc2ccc(F)cc2)cs1`?
Sm TGR block: -13%; HCMV inh: -40; HCV inhibitor: 7.1µM*; Pf growth 48h: inconclusive; SARS PLpro yeast: -4%; Pf growth 96h: inconclusive

Results for C[C@@H]1CCCCO[C@@H](CN(C)Cc2ccncc2)[C@@H](C)CN([C@H](C)CO)C(=O)c2cc(NC(=O)c3ccccc3)ccc2O1 ?
HCMV inh: -1

Results for O=C(Nc1cccc(Cl)c1)c1ccc2c(c1)OCCO2 ?
Sm TGR block: 5%; HCMV inh: 97; HCV inhibitor: -18%; Pf growth 48h: 255%; SARS PLpro yeast: -7%; Pf growth 96h: 4%

Screens (PubChem)
